Screening results (PubChem)
This is a sample that favours compounds with a hit; in the whole collection about 2.6% have one here.
Cruzain inh noDet – cruzain (T. cruzi) inhibition without detergent; P25779; purified cruzain, Z-FR-AMC fluorescence, no detergent; Potency, µM, without a hit: max response, negative = inhibition, usual class: inhibitors; actives 2.3% (n = 200,000); AID 1476;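 further: plate controls were enzyme without inhibitor for no effect and buffer without enzyme for full effect; nearly all actives have a fitted effect of over 40% in size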
Target sequence (P25779 123-467 limits assumed): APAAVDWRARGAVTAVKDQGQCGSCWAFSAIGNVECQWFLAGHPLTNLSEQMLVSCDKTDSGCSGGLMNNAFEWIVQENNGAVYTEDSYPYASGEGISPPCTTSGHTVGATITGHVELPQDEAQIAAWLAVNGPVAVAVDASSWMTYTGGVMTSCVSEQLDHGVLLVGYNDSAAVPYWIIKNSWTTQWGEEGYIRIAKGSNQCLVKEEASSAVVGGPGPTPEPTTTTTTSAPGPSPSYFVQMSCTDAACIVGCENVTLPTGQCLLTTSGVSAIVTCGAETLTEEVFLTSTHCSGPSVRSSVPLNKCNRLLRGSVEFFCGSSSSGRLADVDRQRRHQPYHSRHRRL
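Purified cruzain at 1.5 nM, pre-incubated 15 min with compound at room temperature in 100 mM sodium acetate pH 5.5, 5 mM DTT, 0.00005% Triton X-100. Reaction started with 2 uM Z-FR-AMC; AMC fluorescence increase over 60 s gives rate.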
Cruzain Triton – cruzain (T. cruzi) inhibition with detergent. AID 1478. actives 0.43% (n = 200,000). Potency, µM, for inactives: max response, negative = inhibition, usual class: inhibitors. purified cruzain, Z-FR-AMC fluorescence, 0.01% Triton;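 further: plate controls were neutral wells for no effect and buffer without enzyme for full effect; nearly all actives have a fitted effect of over 40% in size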
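Steps: dispense cruzain (1.5 nM final) in acetate buffer pH 5.5 with DTT and 0.01% Triton X-100; pin-transfer compounds; incubate 15 min RT; add Z-FR-AMC (2 uM final); read fluorescence every 30 s, using the 60 s intensity change.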
An asterisk follows results filed as active; ? = inconclusive. The call rests on the fitted dose curve; in most records, active means well fitted curve in the direction sought with a large enough effect; inconclusive means small, poorly fitted or top-dose-only effect, or another doubt; inactive means no such curve, though single readings can be large; an effect the other way counts as inactive or inconclusive. Potency means the concentration at half of the fitted maximal effect.

SMILES	Cruzain inh noDet	Cruzain Triton
COc1cc(/C=c2\sc3nc(-c4ccncc4)nn3c2=O)ccc1OC(C)=O	?	-0.9%
CCOC(=O)c1c(NC(=O)CSc2nc3cc(Cl)ccc3s2)sc(C(C)=O)c1C	15.8µM*	-6.1%
COC(=O)C1=C(C)Nc2nc(SCc3ccccc3)[nH]c(=O)c2C1c1cccs1 (stereo unspecified)	25.1µM*	-1.3%
CC1(C)Oc2ccc(C(=O)NC3CC3)cc2N(CC(=O)N2CCOCC2)C1=O	5.6%	3.1%
Cc1ccc(OCC(=O)Nc2ccc(O)c(C(=O)O)c2)cc1C	-8.4%	1.1%
CC(C)CCOc1ccc(C(=O)NCC2OCCc3ccccc32)cc1 (stereo unspecified)	-2.0%	-2.0%
O=C(CN(Cc1ccco1)C(=O)Cn1nnc(-c2cccs2)n1)NCc1ccccc1	-1.0%	-0.5%
CCCCCn1c(Sc2nc3ccccc3s2)nc2c1c(=O)[nH]c(=O)n2C	25.8%	2.0%
CCOC(=O)COc1ccccc1-c1ccno1	25.1µM*	?
COC(=O)CSc1ncc2c(n1)-c1ccccc1N(Cc1ccc(Cl)cc1)S2(=O)=O	-10.8%	1.9%
CC(=O)N/C(=C/c1ccccc1)C(=O)NC(Cc1ccccc1)C(=O)O (stereo unspecified)	7.6%	-2.4%
CC(C)(C)c1nnc2sc(SCC(=O)c3ccccc3)nn2c1=O	?	-5.6%
Cc1ccc(OC/C(O)=C(\C#N)c2nc3ccccc3s2)cc1	20µM*	-2.9%
Oc1ccc(C2Nc3cccc4cccc(c34)N2)c(O)c1	15.8µM*	?
CCCc1cc(=O)[nH]c(Nc2ccc(OCC)cc2)n1	5.7%	-6.4%
Nc1nsc2ccccc12	-28.3%	-2.1%
Cc1ccc(NC(=O)Cn2c(=O)n(Cc3ccc4c(c3)OCO4)c(=O)c3ccccc32)cc1	4.6%	-2.6%
O=C1c2cccnc2-c2ncccc21	-4.5%	-2.8%
Cc1sc2c(c1C)c(=O)n(CCc1ccccc1)c(=O)n2Cc1ccc(F)cc1	-18.1%	-1.4%
O=C1CC(NCc2ccccc2F)C(=O)N1c1ccccc1 (stereo unspecified)	-2.0%	0.8%
COc1cc(NC(=O)C/C(C)=N/NC(=O)c2cccc(O)c2)c(OC)cc1Cl	-0.4%	-2.6%
O=C(CC1S/C(=N/N=C/c2cccs2)NC1=O)Nc1ccc(Cl)cc1 (stereo unspecified)	-26.7%	-1.9%
CCCOc1ccc(/C=c2\sc3nc(-c4ccco4)nn3c2=O)cc1OCC	8.0%	-0.4%
COc1ccc(/C=N/NC(N)=S)cc1OC(=O)c1cccc2ccccc12	25.1µM*	1.2%
CCOc1ccc(-c2nn(-c3ccccc3)cc2/C=C2\SC(N)=NC2=O)cc1C	8.2%	-1.1%
SMILES	Cruzain inh noDet	Cruzain Triton
N#CC1=C(N)Nc2nc3ccccc3n2C1c1ccc(Cl)cc1 (stereo unspecified)	31.6µM*	-1.2%
CN(C)/C=C1\C(=O)N(c2ccc(Cl)cc2)CS1(=O)=O	-3.8%	-1.6%
COc1ccccc1Cn1ccn(Cc2ccc(C)cc2)c(=O)c1=O	?	-6.2%
CC(C)(C)C1CCc2c(sc(NC(=O)c3ccco3)c2C(N)=O)C1 (stereo unspecified)	-24.6%	-21.9%
COc1ccc2c(c1)CCc1c(C(=O)NCc3ccco3)noc1-2	5.4%	-2.5%
C=CCOC(=O)/C(=C\C=C\c1ccccc1)NC(=O)c1ccccc1	?	14.1µM*
Cc1ccc(NCCC(=O)c2ccc(Br)cc2)cc1	20µM*	-0.9%
CCOC(=O)C1=C(N)n2c(s/c(=C\c3ccco3)c2=O)=C(C(=O)OC(C)C)C1c1ccco1 (stereo unspecified)	10µM*	-8.4%
O=C(Nc1nc2ccc(F)cc2s1)C1CCN(S(=O)(=O)c2cc([N+](=O)[O-])ccc2Cl)CC1	10µM*	-7.7%
COc1cc(/C=N/Nc2ccccc2)ccc1OC(=O)c1cccs1	12.6µM*	-2.6%
COC(=O)N1[C@H](C)C=C[C@]1(Cc1ccccc1)C(=O)OC	-10.4%	1.5%
COc1cc(OC)c(NS(=O)(=O)c2coc(C(N)=O)c2)cc1Cl	18.8%	-0.9%
O=C(CSc1n[nH]c(-c2ccc(S(=O)(=O)NC3CCCCC3)cc2)n1)N1CCCC1	2.3%	-3.1%
Cc1c(C(=O)N/N=C/c2ccccc2)[nH]c2ccc(Cl)cc12	-1.9%	-7.2%
CCC(=O)N1c2nc(-c3ccco3)nn2C2(CCCCC2)[C@@H]2CCCC[C@@H]21	-0.7%	-3.5%
CC(=O)Oc1ccc2c(c1C(C)C)CCC1C(C)(C)CCC[C@@]21C (stereo partly specified)	14.7%	7.2%
c1ccc(CC2CCN(c3nc4ccccc4n4nnnc34)CC2)cc1	25.1µM*	-1.3%
CC(C)Cn1cc(C(=O)NC2CCN(Cc3ccccc3)CC2)c2c3ccccc3n(C)c2c1=O	5.6%	4.5%
O=c1c2[nH]c3ccc(Cl)cc3c2ncn1CCN1CCCCC1	-11.8%	-4.8%
Nc1ccc(C(=O)n2c3ccccc3c3ccccc32)cc1	25.1µM*	-11.6%
CCC1CN(C(=O)C2CCN(S(=O)(=O)c3c(C)noc3/C=C/c3ccccc3F)CC2)c2cc(Cl)ccc2O1 (stereo unspecified)	3.16µM*	-2.5%
CC1=CSC2=NC(=O)/C(=C\c3cccn3-c3ccc([N+](=O)[O-])cc3)C(=N)N12	?	-2.8%
CCc1cccc(NC(=O)Cn2c(C(=O)OC)cc3sc(Cl)cc32)c1	10.8%	0.4%
